According to PubChem BioAssay (Tox21):
Results filed as inconclusive are left out. The source made the active and inactive calls. Unless noted, calls come from the whole dose curve; as a rule, active = well fitted curve in the direction sought with a large enough effect in the repeat runs; inconclusive = weak or mixed curves; inactive = no such curve, though single readings can be large; an effect the other way counts as inactive or inconclusive.

Columns and labels:
[1] = target: Peroxisome proliferator-activated receptor delta (Homo sapiens) (UniProt Q03181); assay: qHTS assay to identify small molecule agonists of the peroxisome proliferator-activated receptor delta (PPARd) signaling pathway (AID 743212; calls by dose curve)
Peroxisome proliferator-activated receptor delta (Homo sapiens), sequence (Q03181 whole entry, looked up): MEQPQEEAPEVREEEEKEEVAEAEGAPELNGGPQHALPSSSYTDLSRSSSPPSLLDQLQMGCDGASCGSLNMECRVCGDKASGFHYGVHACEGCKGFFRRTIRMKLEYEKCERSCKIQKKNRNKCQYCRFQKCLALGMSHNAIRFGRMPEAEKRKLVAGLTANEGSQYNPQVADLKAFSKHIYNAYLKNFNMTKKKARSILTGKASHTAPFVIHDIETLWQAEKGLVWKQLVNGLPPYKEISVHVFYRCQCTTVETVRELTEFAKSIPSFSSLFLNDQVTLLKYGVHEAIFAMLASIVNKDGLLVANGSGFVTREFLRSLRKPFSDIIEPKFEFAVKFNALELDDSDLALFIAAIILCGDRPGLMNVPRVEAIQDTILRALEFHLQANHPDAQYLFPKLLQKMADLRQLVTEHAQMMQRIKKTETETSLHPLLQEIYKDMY
Summary of the method: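 Beta-lactamase reporter readout: a ratiometric FRET signal from the LiveBLAzer substrate after 2 h at room temperature. Compound exposure at 37 °C in PPARδ-bla HEK293H cells driven by an upstream activator sequence.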

[2] = qHTS assay to identify small molecule antagonists of the peroxisome proliferator-activated receptor delta (PPARd) signaling pathway - cell viability counter screen (AID 743213); note: nearly all actives have a fitted effect of over 50% in size
Summary of the method: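 PPARd-bla HEK293H cells were treated with compounds plus agonist L165041 (300 nM final) for 17 h at 37 C. Viability was then read in the same wells by CellTiter-Glo luminescence after 30 min at room temperature.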

[3] = target: Peroxisome proliferator-activated receptor delta (Homo sapiens) (UniProt Q03181); assay: qHTS assay to identify small molecule antagonists of the peroxisome proliferator-activated receptor delta (PPARd) signaling pathway (AID 743215; active = well fitted inhibition curve with a large enough effect in the signal ratio in the repeat runs, not every such curve was filed as active; the % refers to the signal ratio;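 note: cells stimulated with agonist L165041 at 300 nM final during compound exposure; series mostly up to about 62 µM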)
Summary of the method: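 Cells: HEK293H with a UAS-driven beta-lactamase reporter responsive to PPARd. Compounds were co-added with L165041 (300 nM, final) and incubated 17 h at 37 C before a 2 h room-temperature FRET substrate step and fluorescence reading.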

[4] = target: Bile acid receptor (Homo sapiens) (UniProt Q96RI1); assay: qHTS assay to identify small molecule antagonists of the farnesoid-X-receptor (FXR) signaling pathway (AID 743217; active = well fitted inhibition curve with a large enough effect in the signal ratio in the repeat runs, not every such curve was filed as active; the % refers to the signal ratio)
Bile acid receptor (Homo sapiens), sequence (Q96RI1 whole entry, looked up): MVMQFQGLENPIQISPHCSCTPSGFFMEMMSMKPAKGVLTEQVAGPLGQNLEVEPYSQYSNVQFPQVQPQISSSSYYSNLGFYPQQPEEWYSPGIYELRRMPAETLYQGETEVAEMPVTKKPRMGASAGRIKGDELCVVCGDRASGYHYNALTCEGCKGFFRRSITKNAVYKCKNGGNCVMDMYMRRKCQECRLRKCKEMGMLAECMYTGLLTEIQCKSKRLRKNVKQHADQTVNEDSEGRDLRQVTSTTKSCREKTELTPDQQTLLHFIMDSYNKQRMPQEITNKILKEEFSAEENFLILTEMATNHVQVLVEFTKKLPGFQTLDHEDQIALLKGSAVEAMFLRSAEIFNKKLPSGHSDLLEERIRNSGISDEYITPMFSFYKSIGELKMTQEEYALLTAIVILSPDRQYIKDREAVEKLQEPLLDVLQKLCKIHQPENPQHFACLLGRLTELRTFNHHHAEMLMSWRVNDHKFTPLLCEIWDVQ
Summary of the method: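 Cells carrying a UAS-driven beta-lactamase reporter (GeneBLAzer FXR-UAS-bla HEK 293T) were plated and rested 5 h at 37 °C. Compounds in DMSO were added alongside chenodeoxycholic acid agonist at 50 uM final and left 16 h at 37 °C before FRET substrate readout.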

[5] = qHTS assay to identify small molecule agonists of the farnesoid-X-receptor (FXR) signaling pathway - cell viability counter screen (AID 743218); note: nearly all actives have a fitted effect of over 45% in size
Summary of the method: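 Cells were seeded, left 5 h at 37 C and 5% CO2, then dosed with compound in DMSO for 16 h. After the beta-lactamase FRET read, CellTiter-Glo was added and luminescence measured 30 min later.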

[6] = qHTS assay to identify small molecule antagonists of the farnesoid-X-receptor (FXR) signaling pathway - cell viability counter screen (AID 743221; active = well fitted cell-killing curve with a large enough effect in the repeat runs, not every such curve was filed as active; note: nearly all actives have a fitted effect of over 50% in size)
Summary of the method: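 Cytotoxicity is taken from ATP luminescence (CellTiter-Glo, 30 min, room temperature) in FXR-bla HEK 293T cells previously incubated 16 h at 37 C with compound and chenodeoxycholic acid at 50 uM final.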

[7] = qHTS assay to identify small molecule agonists of the vitamin D receptor (VDR) signaling pathway - cell viability counter screen (AID 743224); note: series mostly up to about 63 µM; nearly all actives have a fitted effect of over 50% in size
Summary of the method: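 Cells: VDR-bla, 2,000/well, settled 4 h. Treatment: compounds in DMSO, 16 h, 37C/5% CO2. Readout: CellTiter-Glo luminescence after 30 min RT.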

[8] = qHTS assay to identify small molecule antagonists of the vitamin D receptor (VDR) signaling pathway - cell viability counter screen (AID 743225); note: nearly all actives have a fitted effect of over 50% in size
Summary of the method: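 Same-well multiplex: following 16 h treatment of HEK 293T cells carrying a UAS-driven beta-lactamase reporter with compound and agonist (3 nM final), and a 2 h FRET substrate step, CellTiter-Glo was added and luminescence read after 30 min.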

[9] = qHTS assay to identify small molecule agonists of the NFkB signaling pathway - cell viability counter screen (AID 1159515; calls by dose curve; note: series mostly up to about 61 µM; nearly all actives have a fitted effect of over 55% in size)
Summary of the method: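 Cells are seeded (2,000 NFkB-bla ME-180 per well), rested overnight, and dosed with DMSO-dissolved compounds for 5 hr at 37 C. Viability is then read by CellTiter-Glo luminescence after 30 min at room temperature.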

[10] = qHTS assay to identify small molecule agonists of the endoplasmic reticulum stress response signaling pathway (AID 1159516; active = well fitted activation curve with a large enough effect in the signal ratio in the repeat runs, not every such curve was filed as active; the % refers to the signal ratio)
Summary of the method: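 Cells are seeded at 1,500 per well and incubated overnight. Compounds in DMSO are added for 5 hr at 37 C, then beta-lactamase FRET substrate for 2 hr at room temperature, and fluorescence at 460 and 530 nm is measured.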

[11] = qHTS assay to identify small molecule agonists of the endoplasmic reticulum stress response signaling pathway - cell viability counter screen (AID 1159517; calls by dose curve)
Summary of the method: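 ESRE-bla HeLa cells (1,500/well) were plated overnight at 37 C and exposed to compounds for 5 hr. After the 2 hr beta-lactamase substrate read, CellTiter-Glo went into the same wells, and luminescence was read after 30 min at room temperature.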

[12] = qHTS assay to identify small molecule antagonists of the retinoid-related orphan receptor gamma (ROR-gamma) signaling pathway - cell viability counter screen (AID 1159520); note: nearly all actives have a fitted effect of over 50% in size
Summary of the method: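 Cytotoxicity was read from cellular ATP (CellTiter-Glo luminescence) after 16 hr at 37 C with 1 uM doxycycline induction. The inducer was added 2 hr after compound transfer to Tet-on ROR gamma CHO cells.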

[13] = target: Nuclear receptor ROR-gamma (Homo sapiens) (UniProt P51449); assay: qHTS assay to identify small molecule antagonists of the retinoid-related orphan receptor gamma (ROR-gamma) signaling pathway (AID 1159521; note: nearly all actives have a fitted effect of over 50% in size; note: potency is the fitted concentration of half-maximal effect)
Summary of the method: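 Inducible-expression reporter assay: doxycycline (1 uM final) switched on RORγ in CHO cells bearing a ROR response element-luciferase construct, with test compounds present from 2 h beforehand. Decreased luminescence after 16 h defined antagonist activity.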

[14] = qHTS assay to identify small molecule agonists of the AP-1 signaling pathway - cell viability counter screen (AID 1159525; calls by dose curve; note: nearly all actives have a fitted effect of over 55% in size)
Summary of the method: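 Intracellular ATP by Cell Titer Glo luminescence (30 min, RT) in the same ME-180 AP-1-bla wells after the 5 h compound exposure at 37 °C. Normalised to tetra n-octyl ammonium bromide and DMSO controls.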

[15] = qHTS assay to identify small molecule agonists of the AP-1 signaling pathway (AID 1159526; calls by dose curve)
[16] = qHTS assay to identify small molecule agonists of the RXR signaling pathway - cell viability counter screen (AID 1159529)
Summary of the method: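 Counter screen: CellTiter-Glo luminescence. Cells: RXR-alpha-UAS-bla HEK 293T. Medium: 2% charcoal-stripped FBS. Treatment: 16 h, 37 C. Reagent incubation: 30 min, RT.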

[17] = target: Bile acid receptor (Homo sapiens) (UniProt Q96RI1); assay: qHTS assay to identify small molecule agonists of the farnesoid-X-receptor (FXR) signaling pathway (AID 743220; active = well fitted activation curve with a large enough effect in the signal ratio in the repeat runs, not every such curve was filed as active; the % refers to the signal ratio)
Summary of the method: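 FXR-UAS-bla HEK 293T cells carrying a UAS-driven beta-lactamase reporter were plated for 5 h at 37C/5% CO2, then exposed to DMSO-dissolved Tox21 10K compounds for 16 h at 37C. A LiveBLAzer B/G FRET substrate was loaded for 2 h at room temperature before fluorescence reading.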

[18] = target: Vitamin D3 receptor (Homo sapiens) (UniProt P11473); assay: qHTS assay to identify small molecule agonists of the vitamin D receptor (VDR) signaling pathway (AID 743222; calls by dose curve)
Vitamin D3 receptor (Homo sapiens), sequence (P11473 whole entry, looked up): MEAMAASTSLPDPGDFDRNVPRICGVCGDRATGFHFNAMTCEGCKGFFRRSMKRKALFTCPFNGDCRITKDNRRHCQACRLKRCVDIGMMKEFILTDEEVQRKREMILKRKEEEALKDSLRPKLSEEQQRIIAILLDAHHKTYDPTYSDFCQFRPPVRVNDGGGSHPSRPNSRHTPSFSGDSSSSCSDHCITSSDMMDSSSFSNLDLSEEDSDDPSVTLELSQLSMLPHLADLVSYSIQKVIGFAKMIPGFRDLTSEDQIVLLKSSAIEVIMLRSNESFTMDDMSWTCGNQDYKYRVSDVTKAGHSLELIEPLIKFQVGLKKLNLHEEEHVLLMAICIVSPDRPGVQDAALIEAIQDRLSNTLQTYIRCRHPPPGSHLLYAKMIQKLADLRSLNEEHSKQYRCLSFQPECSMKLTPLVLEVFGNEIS
Summary of the method: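 Cells carrying a VDR-driven beta-lactamase reporter are seeded at 2,000 per well and rested 4 h. Compounds in DMSO are added for 16 h at 37C, and FRET substrate fluorescence is measured after 2 h at room temperature.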

[19] = target: Vitamin D3 receptor (Homo sapiens) (UniProt P11473); assay: qHTS assay to identify small molecule antagonists of the vitamin D receptor (VDR) signaling pathway (AID 743223; active = well fitted inhibition curve with a large enough effect in the signal ratio in the repeat runs, not every such curve was filed as active; the % refers to the signal ratio)
Summary of the method: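 Quantitative HTS in VDR-bla reporter cells stimulated with 1alpha,25-dihydroxyvitamin D3, 3 nM final. Compound exposure 16 h, 37C, 5% CO2. Read-out: beta-lactamase FRET substrate fluorescence, 2 h RT.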

[20] = target: Retinoic acid receptor RXR-alpha (Homo sapiens) (UniProt P19793); assay: qHTS assay to identify small molecule agonists of the RXR signaling pathway (AID 1159527; calls by dose curve; note: nearly all actives have a fitted effect of over 35% in size)
Retinoic acid receptor RXR-alpha (Homo sapiens), sequence (P19793 whole entry, looked up): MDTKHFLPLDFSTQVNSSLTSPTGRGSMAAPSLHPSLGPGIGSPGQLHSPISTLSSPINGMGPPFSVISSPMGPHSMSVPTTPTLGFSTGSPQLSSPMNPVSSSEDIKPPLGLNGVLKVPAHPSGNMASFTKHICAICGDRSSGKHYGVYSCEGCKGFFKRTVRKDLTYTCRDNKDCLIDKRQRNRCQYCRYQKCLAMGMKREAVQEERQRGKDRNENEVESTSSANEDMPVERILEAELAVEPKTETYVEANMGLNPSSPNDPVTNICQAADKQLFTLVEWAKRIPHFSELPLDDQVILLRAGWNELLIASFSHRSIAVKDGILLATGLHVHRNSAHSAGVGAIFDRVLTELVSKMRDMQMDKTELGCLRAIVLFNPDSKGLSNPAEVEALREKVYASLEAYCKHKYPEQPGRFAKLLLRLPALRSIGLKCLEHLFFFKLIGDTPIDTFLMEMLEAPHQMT
Summary of the method: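 Compounds in DMSO were added to RXR-alpha-UAS-bla HEK 293T cells kept in 2% charcoal-stripped serum, and incubated 16 hr at 37 C with 5% CO2. Reporter signal came from a 2 hr B/G FRET substrate step.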

Measured: Potency

COc1cc(C)nc(-n2nc(C)cc2OC)n1
not listed: [17] | [18] | [19] | [20]
inactive: all other assays above

Nc1ccncc1N
not listed: [2] | [20]
inactive: all other assays above

CCOC(=O)c1ccccc1
not listed: [4] | [17] | [20]
inactive: all other assays above

CC(C)(C)c1ccc(-c2ccc(C(C)(C)C)cc2)cc1
not listed: [2] | [3] | [5] | [18] | [19] | [20]
inactive: all other assays above

CC(=O)O[C@@]12CO[C@@H]1C[C@H](O)[C@@]1(C)C(=O)[C@H](O)C3=C(C)[C@@H](OC(=O)[C@H](O)[C@@H](NC(=O)OC(C)(C)C)c4ccccc4)C[C@@](O)([C@@H](OC(=O)c4ccccc4)[C@H]21)C3(C)C
not listed: [3] | [4] | [16] | [19]
inactive: all other assays above

CO[C@@]1(NC(=O)C(C(=O)O)c2ccc(O)cc2)C(=O)N2C(C(=O)O)=C(CSc3nnnn3C)CO[C@@H]21 (stereo partly drawn)
not listed: [4] | [5] | [17] | [20]
inactive: all other assays above

COc1cc(C(=O)NCc2ccc(OCCN(C)C)cc2)cc(OC)c1OC
not listed: [3] | [4] | [16] | [17] | [18] | [19]
inactive: all other assays above

CN1CC(=O)N/C1=N/C(=O)Nc1cccc(Cl)c1
not listed: [1] | [3] | [4] | [7] | [16] | [17]
inactive: all other assays above

C=CC(C)(CCC=C(C)C)OC(=O)CC (stereo not drawn)
not listed: [1] | [3] | [7] | [16]
inactive: all other assays above

COc1cc2c(cc1OC)-c1cc3ccc(OC)c(OC)c3c[n+]1CC2
inactive: [6] | [18] | [7] | [9] | [10] | [11] | [12] | [13] | [14] | [15] | [16]

CC1(C)OC[C@@H](COC(=O)CCc2ccc(OC[C@@H](O)CNCCNC(=O)N3CCOCC3)cc2)O1
not listed: [1] | [3] | [4] | [16] | [17]
inactive: all other assays above

CCCC(=O)O[C@]1(C(=O)CC)CC[C@H]2[C@@H]3CCC4=CC(=O)CC[C@]4(C)[C@H]3[C@@H](O)C[C@@]21C
active: [13] 10.6 µM
not listed: [1] | [4] | [16] | [17] | [18] | [19]
inactive: all other assays above

CCOC(=O)C(=O)CCCCCCl
not listed: [4] | [5] | [20]
inactive: all other assays above

Cc1ccc(C(=O)Nc2ccc(S(=O)(=O)O)c3cc(S(=O)(=O)O)cc(S(=O)(=O)O)c23)cc1NC(=O)c1cccc(NC(=O)Nc2cccc(C(=O)Nc3cc(C(=O)Nc4ccc(S(=O)(=O)O)c5cc(S(=O)(=O)O)cc(S(=O)(=O)O)c45)ccc3C)c2)c1
not listed: [4] | [5] | [17] | [20]
inactive: all other assays above

O=Cc1cccc(Br)c1
not listed: [20]
inactive: all other assays above
